Measurements from the supplement of paper PMC12669032.
Values without a mark were called inactive.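 How the source made its calls: active = AUC reduced over 20% with Padj below 0.05 in at least 2 of 3 replicates; inactive = otherwise.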

Tests used:
Experiment in all cases: growth AUC relative to DMSO control (median of replicates) (fraction); higher = more growth (less inhibition), active = hit call of the paper
Conditions in all cases: 20 µM; 24 h
Akkermansia muciniphila = test system: Akkermansia muciniphila
Summary of the method: (§1)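 For each compound at 20 µM (1% DMSO), gut bacterial monocultures seeded at OD600 0.05 grew anaerobically in mGAM at 37 °C in round-bottom 96-well plates. Hourly OD600 readings over 24 h gave growth curves whose minimum OD was set to 0. Area under these curves was normalised to the plate median of solvent-only wells, or to row and column medians on the industrial chemical plate. Values are medians of three biological replicates grown on separate days.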

Bacteroides caccae = test system: Bacteroides caccae
Summary of the method: as §1

Bacteroides clarus = test system: Bacteroides clarus
Summary of the method: as §1

Bacteroides dorei = test system: Bacteroides dorei
Summary of the method: as §1

Bacteroides stercoris = test system: Bacteroides stercoris
Summary of the method: as §1

[1] = test system: Bacteroides thetaiotaomicron
Summary of the method: as §1

Bacteroides uniformis = test system: Bacteroides uniformis
Summary of the method: as §1

[2] = test system: Bifidobacterium longum subsp. longum
Summary of the method: as §1

Clostridium difficile = test system: Clostridium difficile
Summary of the method: as §1

Collinsella aerofaciens = test system: Collinsella aerofaciens
Summary of the method: as §1

Coprococcus comes = test system: Coprococcus comes
Summary of the method: as §1

Escherichia coli ED1a = test system: Escherichia coli ED1a
Summary of the method: as §1

Escherichia coli IAI1 = test system: Escherichia coli IAI1
Summary of the method: as §1

Eubacterium rectale = test system: Eubacterium rectale
Summary of the method: as §1

[3] = test system: Fusobacterium nucleatum subsp. animalis
Summary of the method: as §1

Lactobacillus gasseri = test system: Lactobacillus gasseri
Summary of the method: as §1

Lactobacillus paracasei = test system: Lactobacillus paracasei
Summary of the method: as §1

Odoribacter splanchnicus = test system: Odoribacter splanchnicus
Summary of the method: as §1

[4] = test system: Parabacteroides distasonis
Summary of the method: as §1

Parabacteroides merdae = test system: Parabacteroides merdae
Summary of the method: as §1

| Compound | growth AUC (Akkermansia muciniphila) | growth AUC (Bacteroides caccae) | growth AUC (Bacteroides clarus) | growth AUC (Bacteroides dorei) | growth AUC (Bacteroides stercoris) | growth AUC [1] | growth AUC (Bacteroides uniformis) | growth AUC [2] | growth AUC (Clostridium difficile) | growth AUC (Collinsella aerofaciens) | growth AUC (Coprococcus comes) | growth AUC (Escherichia coli ED1a) | growth AUC (Escherichia coli IAI1) | growth AUC (Eubacterium rectale) | growth AUC [3] | growth AUC (Lactobacillus gasseri) | growth AUC (Lactobacillus paracasei) | growth AUC (Odoribacter splanchnicus) | growth AUC [4] | growth AUC (Parabacteroides merdae) |
| --- | --- | --- | --- | --- | --- | --- | --- | --- | --- | --- | --- | --- | --- | --- | --- | --- | --- | --- | --- | --- |
| Clc1cc(Cl)c(Cl)c(Cl)c1 | 0.953 | 0.971 | 0.989 | 0.957 | 0.887 | 0.997 | 1.02 | 1 | 0.977 | 0.922 | 0.984 | 0.961 | 0.982 | 1.05 | 0.957 | 0.918 | 0.949 | 1.08 | 0.953 | 0.941 |
| ClCC(Br)CBr (stereo not given) | 0.997 | 1.04 | 0.981 | 0.974 | 0.996 | 1 | 0.957 | 1 | 1 | 0.992 | 1 | 0.985 | 0.996 | 0.994 | 0.995 | 0.916 | 0.995 | 1.02 | 1 | 0.996 |
| COP(=S)(OC)Oc1ccc([N+](=O)[O-])cc1 | 1.18 | 0.898 | 1.03 | 0.888 | 1.04 | 0.975 | 0.96 | 1.03 | 1.02 | 0.955 | 0.992 | 0.999 | 1 | 1.13 | 1.13 | 0.915 | 0.989 | 0.771 | 0.93 | 0.964 |
| Cc1cc(OC(=O)N(C)C)nn1C(=O)N(C)C | 0.959 | 1.02 | 0.992 | 0.968 | 1.09 | 1.02 | 0.979 | 0.988 | 1.01 | 1.02 | 1.03 | 0.996 | 0.971 | 1.01 | 1.03 | 0.992 | 0.963 | 0.935 | 1.11 | 0.966 |
| CCC(C)(C)C(=O)OC1=C(c2ccc(Cl)cc2Cl)C(=O)OC12CCCCC2 | 1.03 | 1 | 0.975 | 0.976 | 0.978 | 0.946 | 0.911 | 0.99 | 0.973 | 0.987 | 0.977 | 0.966 | 0.949 | 0.906 | 0.968 | 0.928 | 0.987 | 1.02 | 0.861 | 0.968 |
| CO/C=C(/C(=O)OC)c1ccccc1COc1cccc(C(F)(F)F)n1 | 0.949 | 0.984 | 0.945 | 0.995 | 0.91 | 0.936 | 0.927 | 0.983 | 1.01 | 0.978 | 0.993 | 0.989 | 0.997 | 0.937 | 0.948 | 0.975 | 1.02 | 0.964 | 0.558 (active) | 0.924 |
| CC(C)=CC1C(C(=O)OCc2cccc(Oc3ccccc3)c2)C1(C)C (mixture of isomers) | 1.21 | 0.961 | 0.994 | 0.917 | 1.01 | 1 | 0.991 | 0.864 | 1.02 | 0.914 | 0.992 | 0.975 | 0.974 | 1.06 | 1.11 | 0.767 | 1.02 | 1.03 | 0.924 | 0.956 |
| CC(C)OC(=O)C(O)(c1ccc(Br)cc1)c1ccc(Br)cc1 | 0.997 | 0.883 | 0.779 (active) | 0.933 | 0.239 (active) | 0.93 | 0.923 | 0.96 | 0.982 | 0.928 | 0.905 | 1.01 | 1.01 | 0.912 | 1.01 | 0.918 | 0.981 | 1.05 | 0.854 | 0.868 |
| Oc1c(Cl)ccc(Cl)c1Cl | 1.04 | 0.927 | 0.968 | 0.954 | 1.15 | 0.987 | 0.981 | 1.02 | 1 | 0.937 | 0.98 | 1.02 | 0.985 | 0.969 | 1.05 | 0.922 | 1.01 | 0.915 | 0.911 | 0.981 |
| CCO/N=C(\CC)C1=C(O)CC(c2c(C)cc(C)cc2C)CC1=O (stereo not given) | 1.1 | 0.821 | 1 | 0.999 | 0.97 | 0.986 | 0.962 | 1.05 | 0.969 | 0.943 | 1 | 0.992 | 0.978 | 1.07 | 1.05 | 0.875 | 0.969 | 1.07 | 0.995 | 0.909 |
| CCN(CC)c1c([N+](=O)[O-])cc(C(F)(F)F)c(N)c1[N+](=O)[O-] | 0.987 | 0.94 | 0.977 | 0.956 | 1.09 | 0.88 | 0.972 | 0.913 | 1 | 1 | 0.982 | 1.05 | 1.02 | 0.977 | 1.06 | 1.04 | 1.06 | 0.955 | 0.897 | 0.928 |
| Oc1ccc(Cl)c(Cl)c1Cl | 0.923 | 0.922 | 0.975 | 1.02 | 1.15 | 1 | 0.96 | 0.969 | 0.998 | 0.993 | 1.02 | 1.01 | 0.971 | 1.06 | 1.09 | 1.12 | 1.01 | 0.978 | 0.971 | 1.06 |
| Oc1ccc(-c2ccccc2)cc1 | 0.809 | 1.03 | 0.948 | 0.991 | 0.815 | 0.985 | 0.957 | 0.899 | 1.03 | 1 | 1.01 | 0.991 | 0.987 | 1 | 0.968 | 1.04 | 0.693 | 1.09 | 1.02 | 0.989 |
| c1coc(-c2nc3ccccc3[nH]2)c1 | 1.03 | 0.937 | 1 | 0.919 | 1.17 | 0.96 | 0.968 | 1.04 | 0.971 | 0.945 | 1.02 | 1.01 | 0.986 | 1.09 | 0.985 | 0.949 | 0.997 | 0.879 | 0.977 | 0.961 |
| CC(C)N(Cc1ccccc1)C(=O)C(C)(C)C | 1.11 | 0.928 | 0.976 | 0.936 | 0.958 | 0.98 | 0.999 | 1.04 | 0.937 | 0.92 | 0.988 | 0.966 | 0.971 | 1.03 | 0.969 | 0.814 | 0.934 | 1.07 | 0.989 | 0.948 |
| CS(=O)(=O)NC(=O)c1cc(Oc2ccc(C(F)(F)F)cc2Cl)ccc1[N+](=O)[O-] | 1.03 | 1.01 | 0.955 | 0.972 | 0.875 | 0.993 | 0.992 | 1.04 | 0.94 | 0.951 | 0.926 | 0.971 | 0.962 | 1.09 | 0.906 | 0.958 | 1.01 | 1.09 | 0.984 | 0.978 |
| CNC(=O)Oc1cccc2ccccc12 | 1.08 | 0.993 | 1.01 | 0.991 | 1.02 | 0.998 | 1.03 | 1.03 | 1.01 | 0.987 | 1.03 | 1.01 | 0.982 | 1.05 | 1.03 | 0.907 | 1.1 | 1.05 | 0.944 | 1 |
| CCC(C)(c1ccc(O)cc1)c1ccc(O)cc1 | 0.984 | 0.989 | 0.925 | 0.967 | 0.927 | 0.973 | 0.991 | 1.02 | 0.997 | 1 | 1.01 | 1 | 1.01 | 0.882 | 1.04 | 1 | 0.989 | 0.872 | 0.743 | 0.968 |
| CC(C)(C)c1ccc(CCOc2ncnc3ccccc23)cc1 | 1.16 | 0.952 | 0.973 | 0.921 | 0.872 | 0.975 | 0.944 | 0.996 | 0.98 | 0.943 | 0.98 | 0.976 | 0.973 | 0.905 | 0.887 | 0.924 | 0.942 | 0.834 | 0.795 (active) | 0.934 |
| CCN(CC)C(=O)/C(Cl)=C(/C)OP(=O)(OC)OC | 1.19 | 1 | 0.975 | 0.921 | 0.977 | 0.958 | 0.979 | 1.02 | 0.94 | 0.967 | 0.978 | 0.942 | 0.953 | 1.08 | 1 | 0.886 | 0.969 | 0.935 | 0.888 | 0.978 |
| ClC1=C(Cl)C2(Cl)[C@H]3[C@H]4O[C@H]4[C@H](Cl)[C@H]3C1(Cl)C2(Cl)Cl (single isomer, unassigned; isomer a) | 1.05 | 0.99 | 0.989 | 1 | 0.778 | 1.02 | 0.991 | 1.07 | 0.998 | 0.949 | 0.941 | 0.982 | 0.971 | 1.05 | 1.08 | 0.96 | 0.991 | 1.08 | 1.02 | 0.98 |
| CC#Cc1cc(C)nc(Nc2ccccc2)n1 | 1.08 | 1.01 | 0.991 | 0.941 | 1 | 0.945 | 0.975 | 0.978 | 0.965 | 0.995 | 1.01 | 0.986 | 0.973 | 1.03 | 1.1 | 0.844 | 0.983 | 1.06 | 0.945 | 0.991 |
